Hit rate of the full screen: of about 5,500 compounds, about 2,000 (36%) were called active. Not shown: some 18% with an inconclusive outcome. Cut-off read from the data, not from the text of the source: active = normalized growth mostly below about 0.91 (no sharp cut-off); inconclusive = no clear call, values can overlap the other calls; inactive = mostly above about 0.92. The list shows a part of the results.
Experiment: chemical genetic growth profiling, strain panel (AID 1159580);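 note: tested at 20 µM; growth read once vehicle control cultures reached saturation at 30 °C; 1 = growth at the plate median or of vehicle wells; lower values mean less growth of the strain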
Settings: S. cerevisiae deletion strains, growth OD

Measured: normalized growth

C[C@@H]1O[C@@H](O[C@H]2C[C@@H](O)[C@]3(CO)[C@H]4[C@H](O)C[C@]5(C)[C@@H](C6=CC(=O)OC6)CC[C@]5(O)[C@@H]4CC[C@]3(O)C2)[C@H](O)[C@H](O)[C@H]1O
inactive: locus YAL040C, strain CLN3, stronger effect = lower value 0.989 | locus YCL061C, strain MRC1 (second series), stronger effect = lower value 0.996 | locus YDR150W, strain NUM1, stronger effect = lower value 1 | locus YDR363W, strain ESC2, stronger effect = lower value 0.984 | locus YER002W, strain NOP16, stronger effect = lower value 1.02 | locus YGR078C, strain PAC10, stronger effect = lower value 0.985 | locus YGR229C, strain SMI1, stronger effect = lower value 0.993 | locus YJR075W, strain HOC1, stronger effect = lower value 0.997 | locus YMR263W, strain SAP30, stronger effect = lower value 0.996 | locus YMR307W, strain GAS1, stronger effect = lower value 0.995 | locus YNL175C, strain NOP13, stronger effect = lower value 1.02 | locus YNL197C, strain WHI3, stronger effect = lower value 1.03 | locus YNL224C, strain SQS1, stronger effect = lower value 0.988 | locus YOR083W, strain WHI5 (second series), stronger effect = lower value 1
